Hits are enriched below; roughly 2.4% of the tested compounds scored in any of these assays.
Pol kappa inh = qHTS for Inhibitors of Polymerase Kappa. DNA polymerase kappa (Homo sapiens), Q9UBT6. purified Pol kappa, fluorescent DNA synthesis assay, 10 min. Potency, µM (doses to about 107 µM), actives largely listed as inhibitors. 0.53% of 400,000 active. AID 588579, 2011
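10 nM Pol kappa preincubated 15 min at room temperature with compounds, then reaction started with substrate at 50 nM final. Fluorescence read kinetically at 0 and 10 min; buffer-only wells served as negative control.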
Tb PGK inh = qHTS Assay to Find Inhibitors of Phosphoglycerate Kinase | Phosphoglycerate kinase, glycosomal (Trypanosoma brucei brucei), P07378 | PGK/GAPDH coupled, Kinase-Glo luminescence, 60 min | Potency, µM (highest dose often 57.5 µM), actives largely listed as inhibitors | 0.043% of 380,000 active | AID 602233, 2012; further: nearly all actives have a fitted effect of over 60% in size
Target sequence (P07378 whole entry, looked up): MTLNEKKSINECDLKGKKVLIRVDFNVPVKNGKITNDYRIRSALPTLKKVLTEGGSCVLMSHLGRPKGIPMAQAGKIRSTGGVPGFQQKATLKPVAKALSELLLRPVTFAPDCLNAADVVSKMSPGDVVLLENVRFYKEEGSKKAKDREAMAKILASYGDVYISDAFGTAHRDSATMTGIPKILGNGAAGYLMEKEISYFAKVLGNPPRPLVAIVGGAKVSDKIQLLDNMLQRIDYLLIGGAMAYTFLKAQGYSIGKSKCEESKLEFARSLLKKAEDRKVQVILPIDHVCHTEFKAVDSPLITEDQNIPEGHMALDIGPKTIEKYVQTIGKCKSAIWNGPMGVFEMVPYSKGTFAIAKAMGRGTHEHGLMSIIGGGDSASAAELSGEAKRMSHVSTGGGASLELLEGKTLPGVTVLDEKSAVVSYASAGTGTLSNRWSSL
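Recombinant glycosomal PGK reaction used 1,3-bisphosphoglycerate generated in-well by GAPDH (100nM final) in 100mM TEA pH 7.6, 5mM MgCl2, 0.01% Tween-20. After 60 minutes at room temperature, ATP was read by Kinase-Glo Plus luminescence end-point.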
FEN1 inhibitor = qHTS Assay for the Inhibitors of Human Flap endonuclease 1 (FEN1) | P39748 | Recombinant FEN1 flap cleavage, fluorescence, 15 min | Potency, µM (highest dose often 114 µM), usual class: inhibitors | 0.35% of 390,000 active | AID 588795, 2011; further: nearly all actives have a fitted effect of over 65% in size
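Enzyme 10 nM, 15 min RT preincubation with compound; start with substrate 50 nM final; reads at 0 and 15 min; qHTS titration, four-parameter Hill fit.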
POLB inh = qHTS Assay for Inhibitors of DNA Polymerase Beta; Pol beta primer extension/strand displacement, fluorescence kinetic; Potency, µM (doses to about 114 µM), usual class: inhibitors; 1.3% of 340,000 active; AID 485314, 2010
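Pol beta (10 nM) and compounds were preincubated 15 min at room temperature, then 50 nM substrate (final) started primer extension/strand displacement. Reads were taken at 0 and 10 min; concentration-response data were fitted to a four-parameter Hill equation.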
POLI inh = qHTS for Inhibitors of Polymerase Iota. AID 588590, 2011. Potency, µM (titrated, usually from 115 µM), actives largely listed as inhibitors. DNA polymerase iota (Homo sapiens), Q9UNA4. Pol iota fluorescent replication assay, 10 min. 1% of 390,000 active
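Pol iota at 10 nM preincubated 15 min with compounds at room temperature; reaction started with fluorescent substrate, 50 nM final. Fluorescence read kinetically at 0 and 10 min; buffer-only wells as negative control.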
POLH inh = qHTS for Inhibitors of Polymerase Eta; Potency, µM (top dose mostly 114 µM), actives largely listed as inhibitors; DNA polymerase eta (Homo sapiens), Q9Y253; 1.2% of 390,000 active; recombinant Pol eta, fluorescent DNA replication assay; AID 588591, 2011
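Fluorescent replication assay: 50 nM final substrate added after a 15 min room-temperature compound preincubation with 10 nM enzyme. Signal taken at 0 min and again at 10 min.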
Of the large screens only hits and unclear results are named; the others gave an inactive call; ! = not active in a repeat. The call rests on the fitted dose curve; in most records, active means well fitted curve in the direction sought with a large enough effect; inconclusive means small, poorly fitted or top-dose-only effect, or another doubt; inactive means no such curve, though single readings can be large; an effect the other way counts as inactive or inconclusive.

COC(=O)N1CCC[C@@]2(CCN(Cc3cc(C(F)(F)F)cc(C(F)(F)F)c3)C2)C1	none (no result: Tb PGK inh, FEN1 inhibitor, POLB inh, POLI inh, POLH inh)
Cc1ccc2occ(CC(=O)Nc3ccc(Cl)c(C(F)(F)F)c3)c2c1	none
O=C(COC(=O)c1ccc2ncsc2c1)Nc1ncc(Cl)cc1Cl	POLI inh inconclusive, POLH inh 8.9µM
CN1c2ccccc2C(C)(C)C12C=Cc1cc(O)ccc1O2 (configuration not stated)	none
CN1C(=O)/C(=N\OC(=O)c2cccc3ccccc23)c2ccccc21	POLI inh 32µM
Nc1cc(N)[nH]c(=S)n1	FEN1 inhibitor inconclusive, POLI inh inconclusive (no result: Tb PGK inh, POLB inh, POLH inh)
O=c1cc(-c2ccc(O)c(O)c2)oc2cc(OC3OC(CO)C(O)C(O)C3O)cc(O)c12 (configuration not stated)	Pol kappa inh 0.89µM (no result: Tb PGK inh, FEN1 inhibitor, POLB inh, POLI inh, POLH inh)
COC(=O)/C=c1/s/c(=C(\C#N)C(=O)NCc2ccco2)n(-c2ccccc2)c1=O	POLI inh 89µM, POLH inh inconclusive
NC(=O)c1c(NC(=O)c2cc3ccccc3o2)sc2c1CCC2	POLB inh 50µM, POLI inh inconclusive, POLH inh inconclusive
CN(C)c1ccc(C(=C2C=CC(=[N+](C)C)C=C2)c2c(O)c(S(=O)(=O)[O-])cc3cc(S(=O)(=O)O)ccc23)cc1	Pol kappa inh 8.91µM, FEN1 inhibitor 44.7µM, POLI inh inconclusive (no result: Tb PGK inh, POLB inh, POLH inh)
Cc1cccc(C(=O)NCc2ccco2)c1	POLB inh 56µM, POLI inh inconclusive, POLH inh inconclusive
O=C(O)COc1cccc(/C=C2/SC(=S)N(Cc3ccccc3)C2=O)c1	POLB inh inconclusive, POLI inh inconclusive, POLH inh 79µM
O=C(O)CN1C(=O)N/C(=C\c2cccn2-c2ccc(P(=O)(O)O)cc2)C1=O	POLI inh inconclusive (no result: POLB inh)
Cc1cc(O)c(C=O)c(O)c1C(=O)O	none (no result: Tb PGK inh, FEN1 inhibitor, POLB inh, POLI inh, POLH inh)
CCCN(C(=O)c1cc(-c2ccco2)nc2ccccc12)c1c(N)n(Cc2ccccc2)c(=O)[nH]c1=O	POLI inh 20µM, POLH inh 15.8µM (no result: POLB inh)
[N-]=C=C1C(=O)NC(=O)C([n+]2ccc(-c3ccncc3)cc2)C1c1ccccc1C(F)(F)F (configuration not stated)	POLI inh 16µM
COC(=O)c1nc(N2CCN(S(=O)(=O)c3ccc(C)cc3)CC2)c2ccccc2n1	none (no result: Tb PGK inh, POLB inh, POLH inh)
CC1(C)C(=O)Nc2ccccc2N1C(=O)COC(=O)c1cccnc1Cl	POLI inh inconclusive, POLH inh 50µM (no result: POLB inh)
Cc1cc2nc3ccc(=[N+](C)C)cc-3sc2cc1N	FEN1 inhibitor 22.4µM, POLB inh 8.91µM, POLI inh 17.8µM, POLH inh inconclusive
COc1cc2c[n+](C)c3c4ccccc4ccc3c2cc1OC	Pol kappa inh 31.6µM, FEN1 inhibitor 6.31µM, POLI inh inconclusive, POLH inh inconclusive (no result: POLB inh)
CCCCN(C(=O)c1cc(-c2ccco2)nc2ccccc12)c1c(N)n(CCCC)c(=O)[nH]c1=O	Pol kappa inh 79.4µM, POLI inh 17.8µM, POLH inh 50.1µM (no result: POLB inh)
Cc1nc(CC(=O)Nc2cccc(C)c2C)cs1	none
COc1ccc(-c2ccc3c(c2)S(=O)(=O)c2cccc(C(=O)NC[C@@H]4CCCO4)c2C3=O)cc1OC	POLI inh inconclusive, POLH inh 28µM (no result: POLB inh)
COc1cc(/C=C/c2ccc3ccccc3n2)cc(OC)c1OC	FEN1 inhibitor inconclusive (no result: Tb PGK inh, POLB inh, POLH inh)
COc1ccc(N2C(=O)/C(=C\c3ccco3)N=C2SCC(=O)N(C(C)C)C(C)C)cc1Cl	POLB inh 56.2µM
COC(=O)c1c(C)sc(-c2c(-c3ccc(F)cc3)[nH]c3[nH]c(=O)[nH]c(=O)c23)c1O	Pol kappa inh inconclusive, POLB inh 56µM, POLI inh inconclusive (no result: Tb PGK inh, POLH inh)
Cc1ccc(C(=O)OCC(=O)Nc2ncc(Cl)cc2Cl)cc1NC(=O)c1ccco1	POLB inh inconclusive, POLI inh 50µM, POLH inh inconclusive
Cc1ccc(/C=C2\C(=N)N3N=C(CC(=O)N4CCOCC4)SC3=NC2=O)o1	Pol kappa inh inconclusive, POLB inh inconclusive, POLI inh inconclusive, POLH inh 28µM
O=c1c2ccccc2ncn1Cc1ccc(Cl)c(Cl)c1	none
Cc1cccc(C(=O)OCc2cc(=O)n3nc(-c4cccs4)sc3n2)c1	Pol kappa inh inconclusive, POLB inh 20µM, POLI inh 89µM, POLH inh inconclusive
CCN(C(=O)CSc1nc2ccccc2n1CC(=O)NCc1ccc(OC)cc1)c1ccccc1	POLI inh inconclusive
N#Cc1ccc(/C=C2\C=Cc3ccccc32)cc1	none (no result: Tb PGK inh, POLB inh, POLH inh)
CC1(C)C(=O)Nc2ccccc2N1C(=O)COC(=O)c1cccs1	Pol kappa inh inconclusive, POLI inh inconclusive, POLH inh 25µM (no result: POLB inh)
C=CCOC(=O)C1=C[C@H](c2ccc(C(F)(F)F)cc2)C[C@H](OCCCCO)O1	none (no result: POLB inh)
COC(=O)[C@@H](c1ccccc1Cl)N1CCc2sccc2C1	none (no result: Tb PGK inh, FEN1 inhibitor, POLB inh, POLI inh, POLH inh)
COc1ccc(C(OCCN2CCC[C@H](C(=O)O)C2)(c2ccc(OC)cc2)c2ccc(OC)cc2)cc1	none (no result: Tb PGK inh, FEN1 inhibitor, POLB inh, POLI inh, POLH inh)
COC(=O)c1ccccc1NC(=O)Cn1nc(C)c2nn(-c3ccc(Cl)cc3)c(C)c2c1=O	none
O=C(C[n+]1ccccc1Br)c1ccc(I)cc1	none (no result: Tb PGK inh, POLB inh, POLH inh)
O=c1cc(O)c(Cl)c[nH]1	none (no result: Tb PGK inh, FEN1 inhibitor, POLB inh, POLI inh, POLH inh)
CCOC(=O)c1ccc(NC(=O)CSCc2ccco2)cc1	Pol kappa inh inconclusive, POLB inh inconclusive, POLI inh 25µM, POLH inh inconclusive
Cc1sc(-n2c(C)cc(/C=N/n3cnnc3)c2C)c(C#N)c1C	none
O=C(/C=C/c1ccco1)N1CCN(S(=O)(=O)c2cccc([N+](=O)[O-])c2)CC1	none (no result: POLB inh)
O=C1NC(=Nc2ccccc2)/C(=C/c2ccco2)S1	POLB inh inconclusive, POLI inh inconclusive
O=C(NCc1ccco1)/C(=C\c1ccco1)NC(=O)c1cccs1	POLB inh 22µM
CN1CCN(C2=CC3=CC(=C(C#N)C#N)CCC3CC2)CC1 (configuration not stated)	POLI inh 89µM

Compound activity: PubChem, National Center for Advancing Translational Sciences (NCATS)
